# Screening results (PubChem BioAssay)
# In the library only some 8.7% were active in any assay of this set; here they are far more common.
# BAZ2B block – qHTS Assay for Inhibitors of BAZ2B; actives 4.4% (n = 360,000); Bromodomain adjacent to zinc finger domain protein 2B (Homo sapiens), Q9UIF8; Potency, µM (series often up to 114 µM), for inactives: at the highest dose activity change, negative = inhibition, actives largely listed as inhibitors; AlphaScreen BAZ2B-H3K14Ac peptide displacement; note: % is set by controls: 0 for no effect and ±100 for the full control effect; nearly all actives have a fitted effect of over 60% in size
#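 AlphaScreen displacement: compounds (up to 110uM) incubated 30 min at room temperature with a preformed 50 nM BAZ2B/50 nM biotinylated H3K14Ac peptide complex in PBS pH 7.4 with Tween-20. Donor and acceptor beads at 10 ug/mL final added, 20 min light-protected before reading.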
# HP1b binding inh – HTS for Inhibitors of HP1-beta Chromodomain Interactions with Methylated Histone Tails. actives 0.56% (n = 390,000). AID 540317, 2011. AlphaScreen HP1-beta / biotin-H3K9me3 peptide binding. Potency, µM (top dose mostly 114 µM), inactives show top-dose activity change, negative = inhibition, most hits filed as inhibitors; note: nearly all actives have a fitted effect of over 70% in size
# Target sequence (P83916 whole entry, looked up): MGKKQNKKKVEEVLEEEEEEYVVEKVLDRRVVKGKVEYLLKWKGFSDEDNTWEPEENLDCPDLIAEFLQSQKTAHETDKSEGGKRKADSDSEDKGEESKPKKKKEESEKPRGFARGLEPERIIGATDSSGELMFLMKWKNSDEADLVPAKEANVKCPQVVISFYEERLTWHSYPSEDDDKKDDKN
#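 Compound inhibition of the preformed complex between 50 nM HP1-beta and 50 nM biotinylated H3K9me3 peptide was read by AlphaScreen. Buffer was PBS pH 7.4 with 0.01% Tween-20. Incubations ran 30 min at room temperature, with 10 ug/mL donor/acceptor beads.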
# Sfp PPTase inh – qHTS Assay for Inhibitors of Bacillus subtilis Sfp phosphopantetheinyl transferase (PPTase) | 4'-phosphopantetheinyl transferase ffp (Bacillus subtilis), Q9F4F7 | Potency, µM, for the others: largest response in the series, negative = inhibition, hits mostly inhibitors | Biochemical Sfp PPTase activity, qHTS | actives 3.5% (n = 310,000);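 note: the enzyme is Sfp with the accession as filed and its product quenches rhodamine fluorescence; 0% = enzyme reaction without inhibitor and -100% = no enzyme wells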
#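 Reaction rates are the 30-min fluorescence difference (ex 525, em 598 nm) in wells containing 15 nM Sfp, 5 uM rhodamine-CoA and 12.5 uM BHQ-2-YbbR at pH 7.6 with 10 mM MgCl2.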
# ALOX12 inh – Primary qHTS assay for inhibitors of human arachidonate 12S-lipoxygenase (ALOX12): Round 2 | Polyunsaturated fatty acid lipoxygenase ALOX12 (Homo sapiens), P18054 | actives 1.1% (n = 580,000) | purified 12hLO, xylenol orange hydroperoxide absorbance | Potency, µM (series often up to 108 µM), for inactives: at the top dose activity change, negative = inhibition, actives largely listed as inhibitors; note: % is set by controls: 0 for no effect and ±100 for the full control effect
#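 Purified human 12hLO at 150 nM in 25 mM Hepes, 0.01% Triton X-100, pH 7.0, preincubated 15 min at room temperature with compound. Reaction started with 40 uM arachidonic acid, 30 min at room temperature. Hydroperoxide measured by Fe-xylenol orange, 573/405 nm absorbance ratio.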
# JMJD2A Tudor inh – qHTS Assay for Inhibitors of JMJD2A-Tudor Domain; actives 4.4% (n = 390,000); AlphaScreen JMJD2A-Tudor / H3K4me3 peptide binding; AID 504339, 2011; Potency, µM (highest dose often 114 µM), for inactives: top-dose activity change, negative = inhibition, usual class: inhibitors; note: % is set by controls: 0 for no effect and ±100 for the full control effect; nearly all actives have a fitted effect of over 50% in size
# G9a inh – qHTS Assay for Inhibitors of Histone Lysine Methyltransferase G9a. Histone-lysine N-methyltransferase EHMT2 (Homo sapiens), Q96KQ7. G9a H3K9 monomethylation, AlphaScreen, 2 h. Potency, µM (doses to about 102 µM), for the others: top-dose activity, negative = inhibition, actives largely listed as inhibitors. actives 8.8% (n = 350,000). AID 504332, 2011; note: % is set by controls: 0 for no effect and ±100 for the full control effect; nearly all actives have a fitted effect of over 75% in size
# Target sequence (Q96KQ7 913-1193 limits assumed): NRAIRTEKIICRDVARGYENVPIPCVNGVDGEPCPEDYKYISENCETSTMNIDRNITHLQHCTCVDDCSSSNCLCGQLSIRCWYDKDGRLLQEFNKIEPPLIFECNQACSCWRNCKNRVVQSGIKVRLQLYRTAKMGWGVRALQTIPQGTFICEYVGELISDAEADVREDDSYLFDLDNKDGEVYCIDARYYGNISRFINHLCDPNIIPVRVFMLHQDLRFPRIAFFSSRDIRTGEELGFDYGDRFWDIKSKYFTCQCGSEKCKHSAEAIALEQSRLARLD
#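 G9a (20 nM) preincubated 15 min RT with compounds, then 500 nM biotinylated H3K9 peptide and 20 uM SAM added; 2 h RT reaction. Monomethyl-H3K9 product detected by AlphaScreen with anti-H3K9me1 antibody, streptavidin donor and anti-rabbit IgG acceptor beads.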
# Starred values were filed as active, the others as inactive; i = inactive; ? = inconclusive; nt = no result given; [ ] = dose if it differs, or a comment. Calls come from the whole dose curve; as a rule, active = well fitted curve in the direction sought with a large enough effect; inconclusive = small, poorly fitted or top-dose-only effect, or another doubt; inactive = no such curve, though single readings can be large; an effect the other way counts as inactive or inconclusive. Potency is the fitted concentration of half-maximal effect.
SMILES,BAZ2B block,HP1b binding inh,Sfp PPTase inh,ALOX12 inh,JMJD2A Tudor inh,G9a inh
COC(=O)c1ccc2oc(=O)c(S(=O)(=O)c3ccc(F)cc3)cc2c1,nt,nt,nt,3.3%,nt,nt
COc1ccc(OC)c(NC(=O)c2cc3sccc3n2C)c1,?,-11.0%,-25.2%,-15.8%,?,50.1µM*
CC(C)CCNC(=O)N1CCC(Oc2ncccc2C(=O)N(C)C)C1 (stereo not drawn),nt,nt,nt,33.1%,nt,nt
c1ccc(-c2sc3ccccc3c2-c2ccc(OCCN3CCCC3)cc2)cc1,nt,-15.1%,nt,-0.6%,50.1µM*,nt
O=c1cc(Cn2nnc(-c3cccc(F)c3)n2)nc2sccn12,nt,nt,nt,-24.2%,nt,nt
Nc1cc([N+](=O)[O-])ccc1Nc1ccccc1,?,-32.6%,16.7%,?,?,39.8µM*
COCCOC(=O)c1[nH]c2c(c1C)C(=O)CC(c1ccco1)C2 (stereo not drawn),50.1µM*,50.1µM*,-25.7%,?,44.7µM*,50.1µM*
COc1ccc(C(=O)CSc2ncnc3nc[nH]c23)cc1,-15.7%,30.1%,32.2%,8.5%,-11.4%,-40.8%
COc1ccc2c(c1)c(C(C(=O)O)N1CCN(c3cccc(Cl)c3)CC1)cn2CCC(=O)O (stereo not drawn),nt,nt,nt,-28.7%,nt,nt
CCOC(=O)N1CCN(C(=O)CSc2nnc(-c3cccc(OC)c3)o2)CC1,5.4%,-7.8%,-6.6%,0.0%,?,50.1µM*
CN(C)c1cccc2c1C(=O)c1ccccc1C2=O,8.91µM*,28.2µM*,-9.9%,-16.9%,44.7µM*,11.2µM*
O=C(Nc1ccc(Cl)cc1C(=O)NCc1cccnc1)c1ccc(Cl)cc1Cl,10.8%,44.4%,?,17.4%,-23.6%,0.0%
O=C(CSc1nc2ccccc2[nH]1)N1CCN(S(=O)(=O)c2ccc(Cl)cc2)CC1,0.6%,42.0%,-23.5%,0.0%,-10.2%,35.5µM*
Cc1ccc2c(c1)c1c3n2CCN(C(=O)C2CC2)C3CCC1 (stereo not drawn),?,-1.0%,?,?,-34.5%,39.8µM*
Cc1cc(C)n2c(Nc3ccc4c(c3)OCCO4)c(C3CC3)nc2n1,nt,nt,nt,-31.5%,nt,nt
Cc1ccccc1C(=O)OC1OC(=O)C(Cl)=C1Nc1ccc(C(=O)O)cc1 (stereo not drawn),1.1%,?,-10.6%,-2.4%,14.1µM*,?
COc1cc(/C=N/NC(=O)NC2CCCCC2)cc(OC)c1O,-14.4%,-6.5%,-12.7%,-2.5%,-18.5%,50.1µM*
O=C(Nc1ccccc1)Nc1ccc(F)c([N+](=O)[O-])c1,-6.1%,5.6%,-12.6%,?,-25.7%,-8.0%[59 µM]
Cc1ccc(-c2noc(CN(C)C(=O)c3ccc(Br)o3)n2)cc1,?,?,nt,-1.0%,-2.8%,50.1µM*
Cc1cc(C)n(-c2nc3c(c(=O)n(CC(=O)C(C)(C)C)c(=O)n3C)n2C)n1,nt,nt,nt,0.5%,nt,nt
Oc1oc(C=Nc2ccc(F)cc2F)c2ccccc12,?,47.7%,-2.8%,-18.6%,-19.0%,5.01µM*
CC(C)(C)NC(=O)COC(=O)C(c1ccccc1)c1ccccc1,nt,nt,nt,2.0%,nt,nt
CCCn1nc(C(=O)N(CC)c2ccccc2C)c2ccccc2c1=O,nt,nt,nt,11.9%,nt,nt
Cn1c(=O)c2[nH]c(CN3CCN(C(=O)c4ccco4)CC3)nc2n(C)c1=O,nt,nt,nt,-25.3%,nt,nt
COc1ccc(C2C3=C(CC(C)(C)CC3=O)N(CC(=O)O)C3=C2C(=O)CC(C)(C)C3)cc1OC,-19.4%,49.1%,13.8%,0.0%,8.6%,70.8µM*
SMILES,BAZ2B block,HP1b binding inh,Sfp PPTase inh,ALOX12 inh,JMJD2A Tudor inh,G9a inh
COC(=O)CSc1nnc(-c2cccnc2)n1C,-6.6%,45.9%,10.1%,-1.7%,-0.7%,5.9%
CCOC(=O)CSc1nc2sc3c(c2c(=O)[nH]1)CCCC3,5.4%,6.8%,6.4%,-0.1%,-17.2%,8.5%[59 µM]
CC(C)(C)c1ccc2c(c1)Oc1cc(C(C)(C)C)ccc1OCCOCCOCCO2,nt,nt,nt,-10.0%,nt,nt
COc1ccc2[nH]c(C(=O)O)c(CCN3C(=O)c4cccc([N+](=O)[O-])c4C3=O)c2c1,79.4µM*,36.2%,8.9%,-0.8%,-15.1%,?
Cc1ccc(-c2nc3ccccc3nc2NN)cc1,-17.4%,19.6%,14.1µM*,?,-30.0%,35.5µM*
COCCn1c(N2CCCC(C)C2)nc2c1c(=O)[nH]c(=O)n2C (stereo not drawn),nt,nt,nt,32.0%,nt,nt
COC(=O)[C@@H]1Cc2c([nH]c3ccccc23)[C@H]2C[C@@H](NCCO)C[C@@H](c3ccccc3)N21,nt,nt,nt,12.3%[176 µM],nt,nt
CCn1c(SCC(=O)c2c(N)n(C3CC3)c(=O)[nH]c2=O)nnc1-c1ccccc1OC,4.5%,27.3%,nt,?,-18.4%,2µM*
CCOC(=O)C1CCCCN1Cc1ccc(-c2ccccc2)cc1 (stereo not drawn),9.0%,-9.2%,-23.0%,?,20µM*,?
N#CCC(=O)N/N=C\c1ccccc1OC/C=C/c1ccccc1,50.1µM*,28.6%,-6.8%,i,?,30.4%
Cc1ccc(C(=O)Oc2cc(C)[nH]c(=O)c2[N+](=O)[O-])cc1,-31.0%,45.0%,-29.6%,1.6%,-7.0%,-36.9%
O=C(NC1CCCc2ccccc21)c1cccs1 (stereo not drawn),nt,nt,nt,-3.8%,nt,nt
CN1CCN(c2cc(=O)n(C3CCCCC3)c(=O)[nH]2)CC1,7.5%,26.9%,17.7%,16.1%,-15.5%,35.5µM*
COc1ccc(OC)c(C2C(C(=O)c3ccco3)=C(O)C(=O)N2CC2CCCO2)c1 (stereo not drawn),?,-8.9%,-0.6%,?,-7.4%,50.1µM*
Cc1cc(NC(=O)CSc2nnc(-c3cccc(F)c3)n2N)no1,-9.5%,28.9%,nt,-4.2%,-16.6%,-16.5%[2.33 µM]
COc1ccc(-c2cc(N3CCC(NC(=O)c4cccs4)CC3)n[nH]2)cc1,nt,nt,nt,5.4%,nt,nt
Cc1ccc(O)c(NC2=C(Cl)C(=O)N(Cc3ccccc3)C2=O)c1,44.7µM*,15.8µM*,7.08µM*,5.62µM*,3.98µM*,6.31µM*
CN(C)CCCNC(=O)c1ccccn1,-4.6%,7.3%,9.9%,-3.6%,-16.3%,8.1%
CC(C)(C)C(=O)Nc1nnc(SCc2ccc(F)cc2)s1,5.8%,26.5%,5.8%,-15.4%,6.3%,8.2%
